In PubChem BioAssay AID1053173 (Broad Institute, 2014):
The whole screen tested about 1,500 compounds, of which about 390 (26%) were called active. The rule behind the calls is not given here. These entries were drawn from the full list. Results with a measured potency or affinity are listed apart.

Molecular target: Histone-lysine N-methyltransferase NSD2 (Homo sapiens) (UniProt O96028)
Assay: NSD2 methyltransferase inhibitors, dose response, biochemical, AlphaScreen, cherry-picked samples (AID 1053173);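 note: 0% = neutral control wells and -100% = positive control wells on each plate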
Details: NSD2 H4 peptide methylation, 120 min; series mostly up to 10 µM; activity change, negative = inhibition: at the top concentration

Chain of Histone-lysine N-methyltransferase NSD2 (Homo sapiens) (O96028 whole entry, looked up): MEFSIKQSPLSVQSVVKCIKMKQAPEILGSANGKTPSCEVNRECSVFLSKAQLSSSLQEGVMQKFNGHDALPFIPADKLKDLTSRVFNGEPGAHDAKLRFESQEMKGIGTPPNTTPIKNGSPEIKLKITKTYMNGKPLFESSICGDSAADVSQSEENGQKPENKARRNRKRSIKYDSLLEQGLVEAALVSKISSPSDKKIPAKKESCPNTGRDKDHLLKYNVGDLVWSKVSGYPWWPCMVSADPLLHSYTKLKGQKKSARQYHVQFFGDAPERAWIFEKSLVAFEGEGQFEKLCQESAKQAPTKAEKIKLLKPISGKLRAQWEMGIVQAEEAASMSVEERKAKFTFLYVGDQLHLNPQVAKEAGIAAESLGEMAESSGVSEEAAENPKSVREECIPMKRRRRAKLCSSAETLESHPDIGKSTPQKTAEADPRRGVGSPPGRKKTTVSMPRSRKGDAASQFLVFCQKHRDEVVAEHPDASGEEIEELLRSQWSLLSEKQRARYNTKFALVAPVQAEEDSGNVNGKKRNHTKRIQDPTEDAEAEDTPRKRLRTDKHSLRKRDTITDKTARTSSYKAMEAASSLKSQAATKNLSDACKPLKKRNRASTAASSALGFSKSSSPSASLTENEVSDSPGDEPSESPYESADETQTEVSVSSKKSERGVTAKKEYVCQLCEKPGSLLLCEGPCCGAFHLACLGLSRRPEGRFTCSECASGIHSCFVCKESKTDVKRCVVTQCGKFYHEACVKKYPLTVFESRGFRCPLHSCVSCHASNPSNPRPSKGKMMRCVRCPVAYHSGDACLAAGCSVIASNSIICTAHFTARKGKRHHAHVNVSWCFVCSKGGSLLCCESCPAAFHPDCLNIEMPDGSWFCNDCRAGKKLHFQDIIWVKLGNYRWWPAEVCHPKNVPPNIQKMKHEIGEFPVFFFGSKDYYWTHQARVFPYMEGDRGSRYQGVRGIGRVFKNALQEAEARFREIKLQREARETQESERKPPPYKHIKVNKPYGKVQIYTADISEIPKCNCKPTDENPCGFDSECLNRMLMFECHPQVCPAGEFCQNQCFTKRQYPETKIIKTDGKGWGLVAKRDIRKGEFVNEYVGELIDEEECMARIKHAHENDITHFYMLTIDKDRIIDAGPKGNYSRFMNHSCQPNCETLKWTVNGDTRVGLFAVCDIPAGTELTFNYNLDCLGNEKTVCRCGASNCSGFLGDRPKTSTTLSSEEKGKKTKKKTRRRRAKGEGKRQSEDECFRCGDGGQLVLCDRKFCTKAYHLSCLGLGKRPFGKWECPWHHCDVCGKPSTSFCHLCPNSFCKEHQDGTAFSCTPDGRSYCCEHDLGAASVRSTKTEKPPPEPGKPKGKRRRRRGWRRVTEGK

Activity change, negative = inhibition, inactive:
Cc1ccc2[nH]c3c(c2c1)CN(C(=O)CN(C)CC1OCCO1)CC3 -1.22%
CN1CCCCCC1=Nc1ccc([N+](=O)[O-])cc1 -6.03%
N#Cc1ccc(CSc2ncccn2)cc1 -3.28%
COc1ccc2ccccc2c1C1CC(=O)N2CN(C)CSC2=C1C#N (centres undefined) -2.35%
Cc1cccc(C(=O)Nc2cccc(-c3cnc4ccccc4n3)c2)c1 0.722%
C/C(=N\O)C(C)Oc1ccc(Cl)cc1 (centres undefined) -0.765%
NC(=O)c1oc2ccc(Cl)cc2c1N 2.14%
CCc1ccc(N2CN=c3s/c(=C\c4ccccc4)c(=O)n3C2)cc1 -0.972%
CCN1CCN(Cc2nc(N)nc(Nc3ccc(C)c(C)c3)n2)CC1 -4.72%
CSc1nnc2c(n1)OC=Nc1ccccc1-2 -1.34%
COc1ccc(C2N(C(=O)C(F)(F)F)C(C)CN2S(=O)(=O)c2ccc(C)cc2)cc1 (centres undefined) 3.6%
Nc1ccc(N(CCO)CCO)cc1 -10.2%
O=C(CSCC(=O)N1CCOCC1)Nc1nc(-c2ccccc2)cs1 3.11%
Cc1cccc(NC(=O)CCN2CCCCC2)c1 2.22%
O=C(OC(C(=O)NC1CCCCC1)c1ccccn1)c1cccs1 (centres undefined) 2.7%
C/C(NCCc1ccccc1)=C1/CCOC1=O 3.57%
COC(=O)c1ccc(/C=N/N2CCN(Cc3ccccc3)CC2)cc1 -6.96%
CCCCCCCCn1cnc2c(N)c(C)c(C)cc21 -2.93%
Cc1cc(Cl)cc(Br)c1OCCCN1C(=O)NC(C)(C)C1=O 0.235%
CC(=O)C1=C(O)C(=O)N(Cc2cccnc2)C1c1ccccc1 (centres undefined) 1.51%
Cc1ccc(OCc2cnc(Cl)s2)c(C)c1 5.09%
CC(=O)N=Cc1c(C)c(C#N)c(=O)n(C)c1O -1.78%
Oc1cccc(NC(=S)N=Nc2c(O)[nH]c3ccc(Br)cc23)c1 -7.09%
CCOc1ccc2nc(SCC(=O)NCc3ccco3)sc2c1 4.48%
COC(=O)N/N=C1/C/C(=N\NC(=O)OC)c2ccccc21 -6.25%
N#Cc1c(NC(=O)c2ccncc2)sc2c1CCC2 -9.64%
COc1cc(OC)nc(NC2OC(=O)c3ccccc32)n1 (centres undefined) 1.18%
CC(CS(=O)(=O)c1ccc2c(c1)NC(=O)CS2)C(=O)NCc1ccccc1Cl (centres undefined) -10.3%
Cc1cccc(/C=N/NC(=O)C(C)Nc2cccc3ccccc23)n1 (centres undefined) -8.21%
CC(Nc1cccc2ccccc12)C(=O)N/N=C/c1ccccn1 (centres undefined) -4.45%
Cc1ccc(Cl)cc1NC(=O)C[n+]1ccc(Cc2ccc([N+](=O)[O-])cc2)cc1 -11.1%
O=C(CSc1nnc(-c2ccccc2O)o1)NC1CCCCC1 -3.18%
O=C(O)CN1C(=O)/C(=C\c2cccc(OCc3ccc(F)cc3)c2)SC1=S -11.4%
Cc1cccc(C)c1NC(=O)c1c[nH]c2ccccc12 1.49%
